The list is not random: actives were taken first. Their share in the collection is about 6.2%.
Cardio protect: cardioprotection against H2O2-induced cell death, primary screen, uHTS, H9c2 cells, ATPLite luminescence | H9c2 cardiomyocytes, H2O2 injury protection, 2 h | protection from H2O2 cell death, % at 20 µM | hit rate 0.63% among 360,000;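 active = compounds giving at least 50% protection of heart cells from peroxide-induced death in the single-dose screen, raw or plate-pattern-corrected value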;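 note: 0% = DMSO wells with peroxide and 100% = DMSO wells without peroxide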
AI-2 QS modul: Vibrio harveyi AI-2 quorum sensing modulators, primary screen, JMH597 strain, luminescence/OD600 ratio; Vibrio harveyi JMH597 AI-2 luminescence/OD600 ratio, 9 h; stronger effect = lower value; strain lacks LuxN and CqsS sensors; 0 = neutral-control median; activity change, % at 7.5 µM; hit rate 0.4% among 300,000; AID 2094, 2009; in the data active = activity change below about -75%, passing the limit was not always enough;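 note: luminescence divided by OD600 gain over 9 h not by final OD600 alone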
Mot1-301 SUMO: yeast Mot1-301 growth rescue at high temperature, primary screen, SUMOylation pathway inhibitor project, S. cerevisiae, ATP luminescence, 38.5C. S. cerevisiae Mot1-301 growth rescue; percent above DMSO median, 100 means doubled. growth rescue, % at 18.8 µM. hit rate 1% among 320,000;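 active = every valid replicate shows activation above 250% relative to neutral control wells; inactive = the rest, any valid replicate at or below 250%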;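 note: OY570 slx delta 5 strain wells were the positive control but not used for scaling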
AHR activator: AHR activators, primary screen, cell-based, luminescence, luciferase reporter, human. Aryl hydrocarbon receptor (Homo sapiens), P35869. AHR-responsive luciferase reporter cells. activation, % at 5 µM. hit rate 2.5% among 320,000. AID 2796, 2010; in the data active = activation above about 47%;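 note: 0% = vehicle wells and 100% = reference agonist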
NTR1 agonist: agonists of human NTR1, primary screen, imaging, U2OS cells, beta-arrestin-GFP, high content; NTR1-U2OS beta-arrestin-GFP spot imaging, agonist mode; activation, % at 20 µM; hit rate 0.17% among 330,000;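 active = activation at or above 40% of the spot to cytoplasm intensity ratio, with at least 20 cells analyzed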;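 note: 0% = DMSO without peptide and 100% = 100 nM NTR1 peptide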
Target sequence (P30989 whole entry, looked up): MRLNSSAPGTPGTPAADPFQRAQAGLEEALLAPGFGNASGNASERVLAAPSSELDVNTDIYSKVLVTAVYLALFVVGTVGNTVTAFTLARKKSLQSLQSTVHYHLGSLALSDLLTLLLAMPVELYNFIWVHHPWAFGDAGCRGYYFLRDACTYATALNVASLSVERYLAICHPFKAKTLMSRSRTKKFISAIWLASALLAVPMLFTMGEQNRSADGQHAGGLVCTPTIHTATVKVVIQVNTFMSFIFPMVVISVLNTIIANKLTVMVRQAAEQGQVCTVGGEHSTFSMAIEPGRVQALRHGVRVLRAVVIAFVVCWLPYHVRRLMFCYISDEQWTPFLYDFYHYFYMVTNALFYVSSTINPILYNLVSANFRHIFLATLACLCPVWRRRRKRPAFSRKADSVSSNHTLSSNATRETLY
NR3A LBD binder: binders of NR3A ligand-binding domain, primary screen, biophysical, differential scanning fluorimetry, uHTS. Glutamate receptor ionotropic, NMDA 3A (GRIN3A) ligand-binding domain. NR3A LBD differential scanning fluorimetry, Tm shift; 0% = protein alone, 100% = glycine-bound protein. Tm shift relative to glycine control, % at 25 µM. hit rate 2.5% among 340,000. AID 1259313, 2017;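 active = melting temperature shift of at least 10% of the positive control shift, at one fixed dose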
* = called active by the depositor; ? = inconclusive; . = no result given.

SMILES | Cardio protect | AI-2 QS modul | Mot1-301 SUMO | AHR activator | NTR1 agonist | NR3A LBD binder
O=C(CSCc1c(F)cccc1Cl)NNC(=S)NC1CCCCC1 | 2.6 | 11.8 | -3.5 | -1.9 | 1.8 | -7.0
C[C@@H]1CCCCO[C@@H](CN(C)S(=O)(=O)c2ccc(Cl)cc2)[C@@H](C)CN([C@H](C)CO)C(=O)c2cc(N(C)C)ccc2O1 | 6.7 | . | . | . | . | .
Cc1ccc(-c2nc3ccccn3c2C=O)cc1 | -12.1 | 5.7 | 28.2 | 10.2 | 4.1 | -1.3
Cc1cc(C(=O)N/N=C/c2cc([N+](=O)[O-])ccc2O)c2ccccc2n1 | 56.1* | 50.0 | -2.6 | 7.8 | 2.0 | -20.5
COc1ccccc1C(=O)N/C(=C\c1cn(S(=O)(=O)N(C)C)c2ccccc12)C(=O)N1CCCCC1 | 31.1 | -4.7 | 2.6 | 0.5 | 4.0 | 2.6
O=C(N/N=C/c1ccsc1)c1ccccn1 | -7.6 | 21.2 | 51.1 | 2.0 | -1.2 | 0.4
O=c1[nH]c2cccnc2c2ccsc12 | 58.5* | 23.9 | 76.8 | 2.7 | -1.1 | -3.3
CC1(Oc2cccnc2Cl)CCN(Cc2ccc(OC(F)(F)F)cc2)C1 (centres undefined) | -13.8 | . | . | . | . | .
CCOC(=O)N1CCN(C(=O)CSc2nc3ccccc3c(=O)n2-c2ccccc2)CC1 | 52.1* | 16.7 | 6.5 | -1.6 | 0.4 | -8.1
CN(C)c1ccc(/C=N/NS(=O)(=O)c2ccc(Br)cc2)cc1 | -3.9 | -91.7* | . | 3.4 | -0.6 | -0.9
O=C(N/N=C/c1ccc(-c2cccc([N+](=O)[O-])c2)o1)c1ccc([N+](=O)[O-])cc1 | 71.9* | 35.3 | 14.9 | 0.0 | 5.6 | 3.4
CC(NC(=O)c1cc(S(=O)(=O)N2CCOCC2)cn1C)c1ccccc1 (centres undefined) | 11.4 | 10.9 | -16.2 | 2.2 | -1.4 | -2.5
O=C(Nc1ccc(Nc2ccccc2)cc1)c1ccco1 | -8.0 | -96.4* | 21.4 | -3.8 | -0.7 | 6.2
COCCCNC(=O)c1csc([C@@H]2O[C@H](CO)[C@H](O)[C@H](O)[C@H]2O)n1 | -2.9 | . | . | . | . | .
COc1c(Cl)cc(Cl)cc1/C=N/NC(=O)c1nnn(-c2nonc2N)c1CN1CCC(C)CC1 | -3.5 | 27.6 | -16.7 | 1.9 | 6.7 | 12.2*
COc1ccccc1C(=O)N1CCN(C(=O)c2oc3ccc(C)cc3c2C)CC1 | -1.0 | 6.4 | 18.4 | 1.9 | 0.6 | 0.4
CCCCC(=O)OCC(=O)Nc1ccc(OC(F)F)cc1 | 0.0 | 22.7 | -15.1 | 1.7 | 0.4 | 13.1*
COc1ccc(NC(=O)CSCC(=O)N2CCCc3ccccc32)cc1 | 2.7 | 28.3 | -24.0 | 30.9 | 0.2 | -3.1
COc1ccc(/C=N\NS(=O)(=O)c2ccc(Br)cc2)cc1COc1ccccc1[N+](=O)[O-] | -1.9 | 15.9 | -10.6 | 2.6 | -0.3 | 25.0*
CCOc1ccc(NC(=O)CSc2ccc(-c3cccnc3)nn2)cc1 | -0.8 | 24.6 | 9.1 | 25.1 | -0.6 | -9.2
CN(C)c1ccc(/C=N/NC(=O)c2ccccc2O)o1 | 4.6 | 24.8 | 16.3 | 5.5 | 0.1 | -1.3
O=C(NC(=S)N1CCCCC1)c1cccnc1 | -2.4 | 13.4 | 343.9* | 0.8 | 0.2 | 2.2
CC(=O)Nc1nc(-c2ccc(Cl)cc2)ns1 | -12.2 | 27.4 | 13.8 | 84.3* | 1.2 | -6.1
CC(C)CCC1(C)NC(=O)N(CC(=O)c2ccc[nH]2)C1=O (centres undefined) | 2.6 | 20.9 | -3.5 | 0.8 | 0.3 | -2.2
CSCc1c(C(=O)Nc2ccccc2N2CCOCC2)oc2ccccc12 | 17.5 | . | 103.0 | 18.2 | 8.0 | 4.5
SMILES | Cardio protect | AI-2 QS modul | Mot1-301 SUMO | AHR activator | NTR1 agonist | NR3A LBD binder
Nc1c(C(=O)Nc2ccc3c(c2)OCCO3)nnn1Cc1ccccc1Cl | -13.5 | 11.6 | 5.0 | -10.5 | 1.8 | 2.1
COc1cc(C(=O)NCC(c2cccs2)N2CCOCC2)ccc1OCc1ccc(Cl)cc1 (centres undefined) | -6.2 | . | . | . | . | .
COc1ccc(N=c2oc3ccccc3cc2C(=O)Nc2ccccn2)cc1OC | . | 20.6 | -9.4 | 0.4 | 9.5 | .
O=C(NCCc1cccs1)Nc1nnc([C@H]2C[C@H](O)[C@@H](CO)O2)s1 | -0.7 | . | . | . | . | .
C/C(=N/NC(=O)c1nnn(-c2nonc2N)c1CSc1ccc(C)cc1)c1ccncc1 | 0.0 | . | . | . | . | .
COc1ccc(-n2c(O)c(/C=N/Nc3nc(C)cc(C)n3)c3ccccc3c2=O)cc1OC | 62.0* | 4.6 | -20.4 | 3.3 | 1.1 | -2.4
O=C(Nc1nnc(-c2ccco2)o1)c1ccc(Cl)cc1 | 12.4 | ? | -30.2 | 3.1 | 3.6 | -1.0
Cn1nc(-c2ccc(Cl)cc2)cc1NC(=O)Nc1ccccc1 | -1.4 | 2.8 | 8.7 | 32.3 | 2.8 | 25.6*
CCCCC1=CC2=CC(=O)C(C)(OC(=O)c3ccc(Cl)nc3)C(=O)C2=CO1 (centres undefined) | . | 29.4 | 27.9 | 2.5 | -1.6 | .
COc1ccc(OCCCC(=O)Nc2ccc(N3CCOCC3)cc2)cc1 | 1.0 | 8.3 | -11.7 | 4.0 | 0.1 | 28.3*
Nc1nonc1-n1nnc(C(=O)N/N=C\c2cccc(Cl)c2)c1CN1CCOCC1 | 0.1 | . | -2.5 | 0.7 | 0.6 | -5.6
Cc1cc(-c2cccs2)c2c(N)c(C(=O)c3ccc4c(c3)OCO4)sc2n1 | -2.3 | -3.1 | 129.4 | 6.1 | 0.6 | 20.6*
Fc1ccc(-c2nc(-c3cccs3)[nH]c2-c2ccc(F)cc2)cc1 | -19.1 | 9.9 | -3.2 | 0.3 | 16.9 | 19.1*
CC(C)c1ccc(C(O)Cc2nc3ccccc3n2C)cc1 (centres undefined) | 1.2 | 11.0 | 11.0 | 70.1* | 0.7 | 2.0
COc1ccc(NC(=O)c2cc(-c3cc(OC)c(OC)c(OC)c3)nc3ccccc23)cc1OC | 63.1* | 35.5 | -6.2 | 8.9 | 6.1 | -4.2
CC(=O)Nc1ccc(S(=O)(=O)Nc2nccc(/C=C/c3ccc(Cl)cc3)n2)cc1 | 1.3 | 31.3 | 5.2 | 5.3 | -2.1 | 11.7*
O=C(O)c1ccc(N/N=C/c2ccc(-c3ccc(Br)cc3)o2)cc1 | -1.6 | -96.1* | 21.9 | 5.4 | 3.7 | -2.3
COc1cc(C)cc(C(=O)C=Cc2ccccc2)c1O | 15.7 | . | . | . | . | 16.9*
Cc1nn(CC(=O)NC(=O)c2ccccc2)c(C)c1[N+](=O)[O-] | -5.3 | . | -9.1 | 1.2 | -1.4 | -1.8
COc1ccc(/C=N/NC(=O)c2cccc(C(=O)N/N=C/c3ccc(OC)cc3)n2)cc1 | -6.4 | 15.6 | 306.2* | 5.3 | -0.6 | -0.5
COc1ccccc1-c1noc(-c2ccccc2C(=O)Nc2ccccc2)n1 | 1.3 | 21.9 | 13.2 | 47.1* | -0.5 | -1.3
O=C(CSc1nnc(SCc2ccccc2Cl)s1)N/N=C/c1c[nH]c2ccccc12 | -14.5 | 11.8 | 24.1 | 11.2 | 16.6 | 26.1*
COc1cc(-c2coc3c(C(=O)NCc4ccc(C(F)(F)F)cc4)cccc23)ccc1O | -7.5 | . | . | . | . | .

Source: PubChem BioAssay
